# Source: PubChem (several laboratories)
# Only some compounds are listed: those with a hit (about 1.8% of all), similar ones and a draw of the others.
# NPR1 activator – GC-A (human) enzyme activation. P16066. HEK293 GC-A cells, cGMP TR-FRET, EC30 ANP; 0% at EC30 ANP, 100% saturating ANP. activation, % at 10 µM. 370,000 tested, 0.14% active; in the data active means activation above about 40%
# MsrA inh – inhibits bovine methionine sulfoxide reductase A; purified bovine MsrA, absorbance read-out; inhibition, % at 15.5 µM; 360,000 tested, 0.75% active; in the data active means inhibition above about 4.5%;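 further: 0% = vehicle wells with enzyme and 100% = reference inhibitor wells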
# MsrA act – bovine methionine sulfoxide reductase A activation | purified bovine MsrA, absorbance read-out | 360,000 tested, 0.3% active | activation, % at 10.6 µM; in the data active means activation above about 7.5%;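 further: 0% = vehicle and 100% = reference activator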
# NPR2 activator – GC-B (human) receptor activation | AID 1920062 | 370,000 tested, 0.11% active | HEK293-GC-B cells, CNP EC30, cGMP TR-FRET; 0% at EC30 CNP, 100% saturating CNP | activation, % at 10 µM;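 active means activation at 10 µM reaching about 35% in either raw or pattern-adjusted values, limit read from the data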
# Target sequence (P20594 whole entry, looked up): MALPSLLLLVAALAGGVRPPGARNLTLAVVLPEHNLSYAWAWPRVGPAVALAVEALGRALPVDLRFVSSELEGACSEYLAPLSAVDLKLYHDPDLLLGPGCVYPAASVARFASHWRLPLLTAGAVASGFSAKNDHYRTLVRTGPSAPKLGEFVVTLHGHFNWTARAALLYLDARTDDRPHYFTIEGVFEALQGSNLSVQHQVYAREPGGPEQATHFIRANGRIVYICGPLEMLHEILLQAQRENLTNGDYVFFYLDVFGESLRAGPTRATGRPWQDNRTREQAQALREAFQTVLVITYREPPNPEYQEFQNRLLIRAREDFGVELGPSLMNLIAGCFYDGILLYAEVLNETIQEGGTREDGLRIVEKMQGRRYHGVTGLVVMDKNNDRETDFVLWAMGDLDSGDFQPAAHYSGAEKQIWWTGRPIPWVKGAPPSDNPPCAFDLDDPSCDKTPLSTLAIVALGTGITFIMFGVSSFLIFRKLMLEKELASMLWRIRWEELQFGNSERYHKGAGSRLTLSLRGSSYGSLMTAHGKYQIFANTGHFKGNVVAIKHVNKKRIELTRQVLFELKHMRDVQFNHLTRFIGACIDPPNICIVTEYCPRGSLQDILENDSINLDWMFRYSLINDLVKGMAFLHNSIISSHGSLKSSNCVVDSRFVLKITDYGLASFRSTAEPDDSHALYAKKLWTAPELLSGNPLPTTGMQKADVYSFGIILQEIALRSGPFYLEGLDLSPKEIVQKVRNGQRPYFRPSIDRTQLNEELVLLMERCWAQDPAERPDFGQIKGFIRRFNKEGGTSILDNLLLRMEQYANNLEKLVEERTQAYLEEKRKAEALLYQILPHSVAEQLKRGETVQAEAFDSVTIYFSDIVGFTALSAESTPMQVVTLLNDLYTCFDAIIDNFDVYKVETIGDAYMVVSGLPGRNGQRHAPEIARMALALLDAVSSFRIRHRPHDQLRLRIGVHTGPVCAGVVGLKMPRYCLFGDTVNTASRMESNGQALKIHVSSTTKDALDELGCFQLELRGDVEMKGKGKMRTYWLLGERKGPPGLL
# HTR2A ag – agonists of mouse serotonin 5-HT2A receptor (HTR2A) | P35363 | CHO-K1 mHTR2A beta-arrestin complementation, luminescence; percent of 30 µM serotonin response | activation, % at 7.6 µM | 360,000 tested, 0.66% active | AID 624169;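 active means activation above a run cutoff, the mean activation of all tested compounds plus 3 SD, cut at about 14% in these data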;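 further: 0% = plate median of compound wells and 100% = 30 µM serotonin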
# MsrA activ conf – confirmation of bovine methionine sulfoxide reductase A activators; shares compounds with MsrA act; purified bovine MsrA, absorbance read-out; activation, % at 10.6 µM; 1,000 tested, 12% active; in the data active means activation above about 4%;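 further: enzyme coupled to thioredoxin and thioredoxin reductase with NADPH; 0% = vehicle wells and 100% = reference activator wells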
# The depositor's hits bear a star; x = not tested or not shown; ! = not active in a repeat.
SMILES,NPR1 activator,MsrA inh,MsrA act,NPR2 activator,HTR2A ag,MsrA activ conf
Fc1ccccc1/C=N/n1c(COc2ccccc2)n[nH]c1=S,-3,0,9.9*,-9,7,1
OCCNCCSc1ccc(Cl)cc1,2,-1,9.3*,3,1,0
c1ccc2[nH]c3cc4ncnc4cc3nc2c1,-8,0,18*,-8,3,15*
O=C(COC(=O)CCN1C(=O)C2CC=CCC2C1=O)NCCc1ccccc1 (stereo not given),-1,-1,-6,-5,6,x
COc1ccccc1C1/C(=C(/O)c2ccccc2)C(=O)C(=O)N1CCO (stereo not given),-1,2,0,-2,7,x
CN1/C(=C\C(=S)Nc2ccccc2)C(C)(C)c2ccccc21,1,0,9.0*,-1,-2,-4
CCS(=O)(=O)Nc1cccc(-c2cn3c(n2)SCC3)c1,-1,-1,7.7*,4,-1,1
CC(=O)CSc1ccc(-c2nc3cc(C)c(C)cc3[nH]2)cn1,4,4.7*,-3,1,6,x
CC1CCN(CCCNC(=O)c2ccc3c(=O)n(Cc4ccc(Cl)cc4)c(=S)[nH]c3c2)CC1,0,2,8.2*,5,-10,-3
S=c1nc(-c2cccc(Br)c2)[nH][nH]1,4,1,9.8*,-1,3,6.1*
c1ccc(-c2nc(NCC3CC3)nc3ccsc23)cc1,3,0,-1,-4,-6,x
CC(C)Cc1c(O)nc(SCC(=O)N2CCCCCC2)[nH]c1=O,2,2,22*,2,4,-1
COC(=O)c1ccc(NC(=O)[C@H](C)NC(N)=O)cc1,3,0,23*,2,1,-1
COc1ccc(C(=O)NC(=S)Nc2ccc(S(=O)(=O)Nc3cc(C)on3)cc2)cc1OC,0,-1,8.2*,-6,2,-1
OC[C@H]1CC[C@@H]2O[C@H](CCc3ccc(-c4ccc(F)cc4)cc3)[C@H](n3cc(C4CC4)nn3)C[C@@H]2O1,10,x,x,-18,x,x
Cc1c(NC(=O)Cn2[nH]c(=O)c3ccccc3c2=O)c(=O)n(-c2ccccc2)n1C,-1,0,23*,7,3,-1
CCOC(=O)c1ccc2cccc(C)n2c1=O,x,x,-10,x,1,x
O=C(CCc1ccccc1)N[C@H]1[C@H](OC(=O)c2cccnc2)CCC[C@@]12C(=O)N(Cc1ccccc1)c1ccccc12,-6,x,x,6,x,x
O=C1/C(=C/c2ccc(O)cc2)SC(=S)N1CC1CCCO1 (stereo not given),-2,2,11*,-5,-1,-1
Nc1ncnc(Nc2ccc(F)cc2)n1,1,-1,4,1,-2,x
CCN(C)C(=O)CNc1nnnn1-c1ccccc1,7,x,x,1,x,x
COc1ccc2oc(=O)c(C(=O)NCCc3ccc(OC)c(OC)c3)cc2c1,2,-1,7.7*,-5,0,2
CCCCN(C)C(=O)C(Cc1ccccc1)NS(=O)(=O)c1ccc2c(c1)c(=O)n(C)c(=O)n2C (stereo not given),-1,0,0,47*,1,x
COc1ccc(C(=O)c2c(C(F)(F)F)oc3c2C(=O)c2ccccc2C3=O)cc1OC,-3,47*,1,2,-4,x
Cc1cc(C)nc(N/N=C/c2cccc([N+](=O)[O-])c2)n1,-4,1,10*,0,1,-2
OC(COc1ccc2ccccc2c1)Cn1ccnc1 (stereo not given),1,-1,8.1*,0,5,-2
Cc1ccc(-n2nc3c(=S)[nH]nc(C)c3c2C)cc1,41*,2,1,17,-1,x
Fc1cnc(N2CCOCC2)nc1N1CCOCC1,0,-1,-4,6,-2,x
C/C(C=Nn1c(-c2ccc(F)cc2)n[nH]c1=S)=C/c1ccco1,-1,x,x,-7,x,x
CSc1ccc(S(=O)(=O)Nc2ccc3c4c(cccc24)CC3)cc1,2,0,11*,-3,-4,0
